High-throughput results from PubChem BioAssay.
PGC1a acetyl inh: inhibitors of PGC1a acetylation signal, primary screen, cell-based, U2OS, AlphaScreen, inhibitor mode | AlphaScreen anti-acetyl-lysine; with virally co-expressed GCN5 acetyltransferase | inhibition, % at 15.6 µM | 0.17% of 350,000 active;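 active means every replicate shows inhibition of at least 40%; inconclusive means mean inhibition at least 40% but some replicate below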
Statin myotox sup: suppressors of statin myotoxicity in C2C12 myotubes, primary screen, cell-based, single point, plate reader. 0.78% of 330,000 active. rescue of ATP level, % at 7.49 µM. C2C12 myotubes + simvastatin, ATP luminescence, 48 h; scaled: DMSO 0, geranylgeraniol control 100;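 active means mean ATP rescue above about 67%, or every replicate alone reaching that limit, limit read from the data, passing the limit was not always enough; inconclusive means no clear call, values can overlap the other calls; inactive means mean under the limit and some replicate under it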;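 further: myotubes were challenged with 10 µM simvastatin during compound exposure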
PvdQ acylase: P. aeruginosa PvdQ acylase inhibitors, primary screen, biochemical, fluorescence, plate reader and imaging, single point. 0.063% of 340,000 active. inhibition, % at 10 µM. purified PvdQ acylase. PvdQ acylase [Pseudomonas aeruginosa LESB58]; in the data active means inhibition above about 30%, passing the limit was not always enough; inconclusive means no clear call, values can overlap the other calls
miR-122 sensor: miR-122 Renilla sensor signal increase in Huh7, primary screen, miR-122 inhibitor project, cell-based, single point, plate reader; Huh7 miR-122 Renilla luciferase sensor, 48 h; neutral wells = 0, positive control = 100; AID 602342, 2012; 0.3% of 340,000 active; activation (reporter increase), % at 12.5 µM;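 active means mean replicate activation score at least 90 and every replicate individually at or above 90; inconclusive means only one of the two criteria met; inactive means neither criterion met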;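 further: higher luciferase means less miR-122 activity so hits act as miR-122 inhibitors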
DENV2 CPE: inhibitors of DENV2 cytopathic effect, primary screen, cell-based, plate reader, single concentration | DENV2-infected cells, cytopathic effect rescue | CPE inhibition, % at 9.99 µM | 1.7% of 350,000 active; in the data active means CPE inhibition above about 20%, passing the limit was not always enough; inconclusive means no clear call, values can overlap the other calls; tested in BHK-21 cells
Large screens that a line does not name were inactive. Shown are actives, neighbours in structure and some others; about 2.2% of the full set was active somewhere.

CCC(=O)N(C)C[C@@H]1Oc2ncc(C#Cc3ccncc3)cc2C(=O)N([C@H](C)CO)C[C@@H]1C	none (no result: PvdQ acylase)
C[C@@H]1CN([C@@H](C)CO)C(=O)c2cc(NC(=O)Nc3ccc4c(c3)OCO4)ccc2O[C@@H](C)CCCCO[C@H]1CN(C)C(=O)C1CCCCC1	DENV2 CPE 77 (no result: Statin myotox sup, PvdQ acylase)
CNC[C@@H]1OCCCC[C@@H](C)Oc2ccc(NC(=O)NC(C)C)cc2C(=O)N([C@@H](C)CO)C[C@H]1C	none (no result: Statin myotox sup, PvdQ acylase)
CCCc1cc2c(cc1NC(=O)c1ccc(C)cc1)OCO2	Statin myotox sup 91 (no result: DENV2 CPE)
CNC(=O)c1ccccc1S(=O)(=O)c1ccccc1C#N	Statin myotox sup 101 (no result: DENV2 CPE)
Cc1noc(C)c1NC(=O)N(C)C[C@H]1Oc2c(NC(=O)Nc3ccc4c(c3)OCO4)cccc2C(=O)N([C@H](C)CO)C[C@H]1C	DENV2 CPE 24 (no result: PvdQ acylase)
COc1ccccc1NC(=O)N[C@H]1CC[C@H](CC(=O)N[C@H](C)c2ccccc2)O[C@@H]1CO	none (no result: PvdQ acylase, miR-122 sensor)
COc1ccc(C2CC(c3ccccc3)=NN2S(=O)(=O)c2ccc(C)cc2)c(OC)c1 (centres undefined)	none (no result: PGC1a acetyl inh, DENV2 CPE)
CN1C(C(=O)NCc2ccc(OC(F)(F)F)cc2)CC2Cn3c(nc4ccccc43)C21 (centres undefined)	DENV2 CPE 32
C[C@@H]1CN([C@@H](C)CO)C(=O)c2cccc(NS(=O)(=O)c3cccs3)c2O[C@@H]1CN(C)C(=O)Nc1ccc(C(F)(F)F)cc1	Statin myotox sup 95.7 (no result: PvdQ acylase)
C[C@@H]1CN([C@H](C)CO)C(=O)c2cccc(NC(=O)NC3CCCCC3)c2O[C@H]1CN(C)CC1CCCCC1	none (no result: PvdQ acylase)
C[C@H]1CCCCO[C@H](CN(C)C(=O)Nc2cccc3ccccc23)[C@@H](C)CN([C@@H](C)CO)C(=O)c2cc(NC(=O)Nc3ccc4c(c3)OCO4)ccc2O1	Statin myotox sup 66 (no result: PvdQ acylase)
CCn1cc(S(=O)(=O)CC(=O)Nc2cccc(C)c2)c2ccccc21	none
COc1ccc(C2CC(c3ccccc3)=NN2S(=O)(=O)c2ccccc2)c(OC)c1 (centres undefined)	DENV2 CPE 22 (no result: PGC1a acetyl inh, Statin myotox sup, miR-122 sensor)
Nc1ccccc1C#Cc1ccccc1	DENV2 CPE 110 (no result: PGC1a acetyl inh, miR-122 sensor)
N#Cc1ccc(CN2CCN(C(=O)CNC(=O)Cc3cccc4ccccc34)CC2)cc1	none
CNC[C@@H]1Oc2c(NC(=O)Nc3c(C)noc3C)cccc2C(=O)N([C@@H](C)CO)C[C@@H]1C	none (no result: PvdQ acylase)
C[C@@H]1CN([C@@H](C)CO)C(=O)c2cc(NC(=O)CCCN(C)C)ccc2O[C@@H](C)CCCCO[C@@H]1CN(C)Cc1ccc(C(F)(F)F)cc1	PGC1a acetyl inh 110 (no result: Statin myotox sup, PvdQ acylase)
C[C@H](CO)N1C[C@H](C)[C@@H](CN(C)Cc2ccc(Cl)c(Cl)c2)Oc2ccc(NC(=O)Cc3cn(C)c4ccccc34)cc2CC1=O	Statin myotox sup 127 (no result: PvdQ acylase)
O=C(C[C@H]1C[C@H]2c3cc(NS(=O)(=O)c4ccc(F)cc4)ccc3O[C@H]2[C@H](CO)O1)NCCc1ccccc1	none (no result: PvdQ acylase)
Cc1ccnc(NCc2cc(C)ccc2O)c1	miR-122 sensor 211.0 (no result: PGC1a acetyl inh)
CCCn1c(=S)[nH]c2cc(C(=O)N3CCN(C(=O)OCC)CC3)ccc2c1=O	none
CCOC(=O)[C@@H]1[C@H]2COc3ccc(Br)cc3[C@@H]2N2C(=O)N(c3cccc(F)c3)C(=O)[C@@]12C	DENV2 CPE 93 (no result: PGC1a acetyl inh, miR-122 sensor)
C[C@H](CO)N1C[C@H](C)[C@H](CN(C)C(=O)Cc2ccccn2)Oc2ncc(C#CC3CC3)cc2C1=O	DENV2 CPE 25 (no result: PvdQ acylase)
C[C@@H]1CCCCO[C@H](CN(C)C(=O)C2CCCCC2)[C@@H](C)CN([C@H](C)CO)C(=O)c2cc(NC(=O)Nc3ccc4c(c3)OCO4)ccc2O1	DENV2 CPE inconclusive (no result: Statin myotox sup, PvdQ acylase)
C[C@@H]1CCCCO[C@H](CN(C)C(=O)Nc2cccc3ccccc23)[C@@H](C)CN([C@@H](C)CO)C(=O)c2cc(NS(=O)(=O)c3cn(C)cn3)ccc2O1	DENV2 CPE 89.0 (no result: Statin myotox sup, PvdQ acylase)
O=C(Nc1ccccc1)Nc1ccc(Cl)c(S(=O)(=O)N2CCOCC2)c1	none (no result: PGC1a acetyl inh)
CC(=O)N1CCCCN2[C@@H](CO)[C@H](c3ccc(-c4cccc(C(=O)N(C)C)c4)cc3)[C@@H]2C1	none (no result: Statin myotox sup, PvdQ acylase)
O=c1c[n+]([O-])c2ccccc2n1OCc1c(F)cccc1F	miR-122 sensor 111 (no result: DENV2 CPE)
O=C(Nc1ccc(N2CCN(C(=O)c3ccccc3)CC2)c(Cl)c1)c1ccco1	Statin myotox sup 122 (no result: DENV2 CPE)
CC(C)C(=O)Nc1ccc2c(c1)C(=O)N(C)[C@@H]1CC[C@H](CC(=O)N[C@@H](C)c3ccccc3)O[C@H]1CO2	none (no result: PvdQ acylase)
C[C@@H]1CN([C@H](C)CO)C(=O)c2cccc(NS(=O)(=O)c3cccs3)c2O[C@H]1CN(C)C(=O)Nc1ccc(C(F)(F)F)cc1	Statin myotox sup 73.5 (no result: PvdQ acylase)
C[C@H](CO)N1C[C@H](C)[C@@H](CN(C)C(=O)C2CCCCC2)Oc2cc(C#CC(C)(C)O)ccc2S1(=O)=O	none (no result: PvdQ acylase)
C[C@@H](NC(=O)C[C@H]1CC[C@@H](NC(=O)Nc2ccc3c(c2)OCO3)[C@H](CO)O1)c1ccccc1	none (no result: PvdQ acylase)
O=C(Nc1ccccc1F)N1C[C@@H]2[C@H](c3ccccc31)[C@H](CO)N2C(=O)c1ccc(F)cc1	DENV2 CPE 35 (no result: PvdQ acylase)
CCCC(=O)Nc1ccc2c(c1)C(=O)N(C)C[C@H](OC)[C@@H](C)CN(CCC(F)(F)F)[C@@H](C)CO2	none (no result: PvdQ acylase, miR-122 sensor)
CO[C@@H]1CC[C@@H]2CCOc3c(C#N)cccc3C(=O)N(C)C[C@H](c3ccccc3)CC(=O)N(C)C[C@H]1O2	none (no result: PvdQ acylase, miR-122 sensor)
O=C(COc1ccc2c3c(c(=O)oc2c1)CCC3)N1CCCC1	none
CN1CCN(C(=O)C[C@H]2CC[C@H]3[C@@H](COC[C@@H](O)CN3Cc3cccc(Cl)c3)O2)CC1	none (no result: PvdQ acylase)
C[C@H](CO)N1C[C@H](C)[C@H](CN(C)S(=O)(=O)c2ccc(Cl)cc2)Oc2ccc(NC(=O)Nc3ccc4c(c3)OCO4)cc2C1=O	DENV2 CPE 29 (no result: Statin myotox sup, PvdQ acylase)
COc1ccc(N=C2S/C(=C\c3ccc(OCC(=O)O)cc3)C(=O)N2CCc2c[nH]c3ccccc23)cc1	none
CC(C)(C)c1ccc(NC(=O)NC2CCCc3ccccc32)cc1 (centres undefined)	DENV2 CPE 39
O=C(COc1cccc(Oc2ccccc2)c1)Nc1ncccn1	Statin myotox sup 107 (no result: DENV2 CPE)
O=C(C[C@@H]1CC[C@@H]2[C@H](COC[C@@H](O)CN2C(=O)Cc2ccccc2)O1)NC1CCCC1	none (no result: PvdQ acylase)
COc1cccc(NC(=O)Cn2c(=O)n(C)c(=O)c3sc4c(c32)COC(C)(C)C4)c1	Statin myotox sup 136
CO[C@H]1CN(C)C(=O)c2cc(NC(=O)c3cccc(F)c3)ccc2OC[C@H](C)N(C(C)=O)C[C@@H]1C	none (no result: PvdQ acylase, DENV2 CPE)
C[C@@H]1CN([C@H](C)CO)C(=O)c2cc(NS(=O)(=O)c3ccc(F)cc3)ccc2O[C@@H](C)CCCCO[C@@H]1CN(C)C(=O)NC1CCCCC1	none (no result: Statin myotox sup, PvdQ acylase)
COc1ccc(N=C2S/C(=C\c3ccc(N4CCOCC4)o3)C(=O)N2CCc2c[nH]c3ccccc23)cc1	PGC1a acetyl inh 62.1 (no result: DENV2 CPE)
CC(C)NC(=O)N(C)C[C@H]1Oc2c(NC(=O)C3CC3)cccc2C(=O)N([C@@H](C)CO)C[C@H]1C	none (no result: PvdQ acylase)
CC(C)NC(=O)N(C)C[C@H]1Oc2ccc(NC(=O)Nc3ccc(F)cc3)cc2CC(=O)N([C@H](C)CO)C[C@@H]1C	none (no result: PvdQ acylase)
C[C@@H]1CN([C@H](C)CO)C(=O)Cc2cc(NS(C)(=O)=O)ccc2O[C@@H]1CN(C)Cc1ccc(Cl)c(Cl)c1	Statin myotox sup 108 (no result: PvdQ acylase)
